Experimental findings from PubChem BioAssay AID620 (Sanford-Burnham Center for Chemical Genomics, 2007) are described below.

Out of some 87,000 compounds screened, about 360 (0.41%) were called active. The entries come from a sample that favours actives as a whole. Values without a mark were called inactive. Rule as the data show it: active = cytotoxicity above about 50%; inactive = the rest.

The nature of the assay: HT1080 cell viability loss – fluorescence readout (AID 620).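 Also: cells exposed to compound overnight then 4 h with Alamar Blue; 0% = vehicle DMSO and 100% = killing control.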 The settings on record: at 10 µM, hits give high values.
`CSc1nnc(-c2ccc(S(=O)(=O)N3CCOCC3)cc2)n1CC1CCCO1` (stereo unspecified): the cytotoxicity was 0.1%.

Take `CCOC(=O)CSC1=C(C#N)C(c2ccc(C)s2)CC(=O)N1` (stereo unspecified): the cytotoxicity is 58% (active).

As for `CC(=O)N1[C@H](Cc2ccccc2)C=C[C@]1(C)C(=O)NCc1ccc(C)o1`, the cytotoxicity was -2.9%.

Turning to `COc1ccc(OC)c(NC(=O)c2[nH]c(C)c(C(C)=O)c2C)c1`, the cytotoxicity is 11.3%.

As to `COC(=O)CSc1nnc(CNS(=O)(=O)c2ccc(C)cc2)n1C`, the cytotoxicity was 6.8%.

For the compound `CCOC(=O)c1[nH]c(C)c(C(=O)Nc2ccc(C)c(Cl)c2)c1C`, the cytotoxicity was 22.7%.

With `COc1ccc(CC(=O)NCc2nnc(SCC(=O)N3CCN(c4ccccc4)CC3)n2C)cc1`, the cytotoxicity is -7%.

Regarding `OC(CCN1CCCC1)(c1ccccc1)C1CCCCC1` (stereo unspecified), the cytotoxicity is -2.5%.

For `CCOC(=O)c1ccccc1Nc1cn(C(C)=O)c2ccccc12`, the cytotoxicity was 53.7% (active).

Turning to `COC(=O)[C@@H]1C[C@@H]2CC[C@@H](O)C[C@@H]2N1Cc1ccc(-c2ccccc2)cc1`, the cytotoxicity is 1.4%.

With `O=C(C1CCC(CNc2c(N3CCCCC3)c(=O)c2=O)CC1)N1CCCCC1` (stereo unspecified), the cytotoxicity was -4.8%.

`CCCn1c(=N)c(C(=O)NC2CCCC2)cc2c(=O)n3cccc(C)c3nc21`: the cytotoxicity is 9.1%.

For `C=CCOn1c(C)c(C(C)=O)c2c3nonc3ccc21`, the cytotoxicity was 2.2%.

On to `N#CC1=C2SCC(O)(c3ccccc3)N2C(=O)CC1c1ccccc1` (stereo unspecified), for which the cytotoxicity is 63.1% (active).

With `COc1ccccc1NS(=O)(=O)c1cccs1`, the cytotoxicity was 8.9%.

On to `COc1cccc(-c2nnc3n2N=C(c2cc(OC)ccc2OC)CS3)c1`, for which the cytotoxicity was 5.5%.

Regarding `Cc1noc(C)c1CSc1nnc(-c2ccccc2)n1Cc1ccco1`, the cytotoxicity was 2.6%.

Take `CCCCCCn1c2c(c(=N)c3c1CCC3)CCC2`: the cytotoxicity is 12.4%.

In the case of `CCn1c(SCC(=O)O)nnc1C1CCCCC1`, the cytotoxicity was 3.3%.

As for `OC(CCCCN1CCCCC1)c1ccccc1` (stereo unspecified), the cytotoxicity was -4.7%.

Consider `Brc1ccc(-c2nnc3n2-c2ccccc2CC3)cc1`, for which the cytotoxicity was 2%.

As for `COc1ccc2nc(NC(=O)c3cc(C)oc3C)sc2c1`, the cytotoxicity was -5.9%.

Take `CCCCCc1nnc(NC(=O)CS(=O)(=O)Cc2ccccc2)s1`: the cytotoxicity was -1.5%.

Regarding `COC(=O)c1ccc(C)c(NS(=O)(=O)c2ccc(OC)c(OC)c2)c1`, the cytotoxicity was 4%.

For `CCOc1cc(-c2noc(-c3ccncc3)n2)cc(Br)c1OC`, the cytotoxicity is -6.4%.

With `CC1=CC(C)(C)N(S(=O)(=O)c2ccc(C)cc2)c2ccc(C)cc21`, the cytotoxicity was 64.1% (active).

For the compound `COCCn1c(N)c(S(=O)(=O)c2cccs2)c2nc3ccccc3nc21`, the cytotoxicity is 11%.

In the case of `Cn1c(=O)c2c(nc(SCCCC#N)n2Cc2c(F)cccc2Cl)n(C)c1=O`, the cytotoxicity was 1.4%.

In the case of `COc1ccc(C2=NOC(C(=O)NCc3cccs3)C2)cc1` (stereo unspecified), the cytotoxicity was 7.4%.

Consider `CN(C)c1ccc(-c2nn3c(-c4ccncc4)nnc3s2)cc1`, for which the cytotoxicity is 0.5%.

In the case of `CCCCn1c(SCC(=O)N2CCC(C)CC2)nc2cc(S(N)(=O)=O)ccc21`, the cytotoxicity is 27.9%.

On to `O=C(Nc1ccc(N2CCN(C(=O)c3ccco3)CC2)c(Cl)c1)c1cc2ccccc2o1`, for which the cytotoxicity is 81.6% (active).

As to `COc1ccccc1-c1cc(C(F)(F)F)nc(S(=O)(=O)CCCC(=O)O)n1`, the cytotoxicity was -3.7%.

Turning to `O=C(c1ccccc1-c1ccccc1)N1CCCC1`, the cytotoxicity is 7.3%.

With `COCCCNC(=O)c1cccc(C(=O)NCCCOC)c1`, the cytotoxicity is 0.6%.

Turning to `COc1ccc(C(=O)c2ccc(Cl)cc2)c2ccccc12`, the cytotoxicity is -14.8%.

With `O=C(c1ccc(Cl)c(S(=O)(=O)NCc2ccco2)c1)N1CCN(c2ccccc2F)CC1`, the cytotoxicity was 5.8%.

Turning to `CN(C)c1ccc(C(=O)c2ccc(O)cc2O)cc1`, the cytotoxicity was 3.6%.

On to `CCOc1ccc(-c2cnc(SCC(N)=O)nc2N)cc1`, for which the cytotoxicity is 3.8%.

Take `CCOc1ccccc1C1CC(=O)Nc2cc3c(cc21)OCCO3` (stereo unspecified): the cytotoxicity is 68.1% (active).

For the compound `C=C(C)COc1ccc(-c2n[nH]c(C)c2-c2ccc(OC)cc2)c(O)c1`, the cytotoxicity was -14.1%.

Take `COc1cc(C2=NOC(C(=O)NCc3ccco3)C2)cc(OC)c1OC` (stereo unspecified): the cytotoxicity is 54.4% (active).

Regarding `O=C(N1CCN(CCO)CC1)N1c2ccccc2C=Cc2ccccc21`, the cytotoxicity is 3.2%.

As to `COc1ccc(-n2nnnc2-c2cccc(OC)c2)cc1`, the cytotoxicity was 48.1%.

Take `CCCCOc1ccccc1C1CC(=O)NC2=C1C(=O)CCC2` (stereo unspecified): the cytotoxicity is 56% (active).

Take `COc1ccc(OC)c(C2=Nn3c(nnc3-c3ccncc3)SC2)c1`: the cytotoxicity was 2.2%.

With `COc1ccc(O)c(C(=O)c2cc(C#N)c(=O)n(CCN3CCOCC3)c2)c1`, the cytotoxicity is 7%.

On to `N#Cc1ccccc1Cn1c(=O)n(C2CCCC2)c(=O)c2ccccc21`, for which the cytotoxicity was 4.1%.

On to `Cc1ccc2[nH]c3c(=O)n(CCCN4CCOCC4)cnc3c2c1`, for which the cytotoxicity was -1.5%.

On to `O=c1cc(N2CCN(Cc3ccccc3)CC2)[nH]c(=O)n1-c1cccc(C(F)(F)F)c1`, for which the cytotoxicity is 12.7%.

With `CCOc1cc(S(=O)(=O)N2CCC(Cc3ccccc3)CC2)c(OCC)cc1-n1cnnn1`, the cytotoxicity is -6.4%.

With `COc1ccccc1-c1nnc2sc(-c3ccc(N(C)C)cc3)nn12`, the cytotoxicity was 33.1%.

Turning to `Cn1c2ccccc2c2cc(C(=O)O)ccc21`, the cytotoxicity was 6.9%.

As to `CC1=C(C(=O)OCc2ccccc2)C(c2ccco2)C2=C(CC(C)(C)CC2=O)N1` (stereo unspecified), the cytotoxicity was -6.1%.

In the case of `CCN(CC)c1ccc(NC(=O)c2cccc(OC)c2)c(C)c1`, the cytotoxicity is 16.9%.

As for `COc1ccccc1NC1=NC(C)(C)N=C(N)N1`, the cytotoxicity was -26.5%.

As to `CCC(=O)Nc1nonc1-c1nc2ccccc2n1Cc1ccc(Cl)c(Cl)c1`, the cytotoxicity was -2.7%.

On to `CC(C)(C)c1ccc(C(O)CCCN2CCC(C(O)(c3ccccc3)c3ccccc3)CC2)cc1` (stereo unspecified), for which the cytotoxicity is 93.4% (active).

In the case of `CCOC(=O)CS(=O)(=O)c1nc(-c2ccccc2)cc(C(F)(F)F)n1`, the cytotoxicity is 8.3%.

As for `COc1ccc(OCCCC(=O)Nc2nncs2)cc1`, the cytotoxicity is 8.3%.

`O=C(NCC(c1cccs1)N1CCOCC1)c1ccc(Cl)s1` (stereo unspecified): the cytotoxicity is 62.9% (active).

Regarding `Cc1[nH]c(=O)[nH]c(=O)c1S(=O)(=O)N1c2ccc(F)cc2CCC1C` (stereo unspecified), the cytotoxicity is -0.4%.

As to `CCCn1c(=O)c2ccccc2n2c(SCC(=O)c3cc(C)n(CC4CCCO4)c3C)nnc12` (stereo unspecified), the cytotoxicity was 6.6%.

As for `CCOc1ccc(N(CC(=O)NC(C)(C)C)S(=O)(=O)c2c(C)noc2C)cc1`, the cytotoxicity is -10.4%.

`Cc1noc(C)c1CSc1nc2ccccc2c(=O)n1-c1ccccc1`: the cytotoxicity was 48.9%.

Regarding `Cc1cccn2c(=O)c3cc(C(=O)NC4CCCC4)c(=N)n(C4CCCC4)c3nc12`, the cytotoxicity is 75% (active).

Turning to `CCOC(=O)c1c(C)[nH]c(C(=O)OCC(=O)N2CCc3ccccc32)c1C`, the cytotoxicity is -4.1%.

On to `CCOC(=O)c1[nH]c(C)c(C(=O)Nc2ccccc2F)c1C`, for which the cytotoxicity was 44.7%.

Turning to `Cc1cc(C)c(C#N)c(SCC(=O)Nc2ccc3c(c2)OCO3)n1`, the cytotoxicity was -1.7%.

For the compound `Cc1cc(N2CCCC2)nc(-c2ccccc2O)n1`, the cytotoxicity was 1.6%.

In the case of `CCC(=O)Nc1ccc(NC(=O)c2cc3ccccc3o2)cc1`, the cytotoxicity is -1.5%.

Regarding `COC(=O)c1sc(N)c(C(=O)OC)c1COC(=O)c1c(C)noc1C`, the cytotoxicity is 50.8% (active).

For `Nc1nonc1C(=O)NCCNCc1cc(Br)ccc1OCc1ccccc1F`, the cytotoxicity was 99.7% (active).

Regarding `Fc1ccc(-c2cc3nc4c(c(N5CCOCC5)n3n2)CCCC4)cc1`, the cytotoxicity is -15.8%.

Consider `COc1ccc(OC)c(Nc2cc(-c3ccccc3)nc(N)n2)c1`, for which the cytotoxicity is 56.1% (active).

Take `COc1cc(C2=NOC(C(=O)NCc3ccccn3)C2)cc(OC)c1OC` (stereo unspecified): the cytotoxicity was -2.6%.

Turning to `CC(C(=O)N=c1sc2ccccc2n1C)N1C(=O)C2CC=CCC2C1=O` (stereo unspecified), the cytotoxicity was -11%.

For the compound `COc1ccc(C(=O)c2ccc(OC)c3cccc(O)c23)cc1OC`, the cytotoxicity was -5.2%.

`Cc1nnc(SCC(=O)Nc2ccc3c(c2)OCO3)o1`: the cytotoxicity was 12.7%.

Regarding `Cn1c(=O)c2c(nc(SCCN3CCOCC3)n2Cc2ccc(Cl)cc2)n(C)c1=O`, the cytotoxicity is -7%.

With `Cc1cc(C)c(C)c(S(=O)(=O)NCc2ccco2)c1C`, the cytotoxicity was 24.4%.

For the compound `CCCCCOc1ccc(Br)cc1/C(C)=N/NC1=NCCN1`, the cytotoxicity is 74.8% (active).

Take `COc1ccccc1CC(=O)N1CCN(c2cccc(C(F)(F)F)c2)CC1`: the cytotoxicity was -8.5%.

As to `NS(=O)(=O)c1ccc(CCNc2nc(CN3CCCCC3)nc3sc4c(c23)CCC4)cc1`, the cytotoxicity was 28.3%.

Regarding `COc1cc(/C=N/Nc2nc3ccccc3o2)cc(OC)c1O`, the cytotoxicity is 17.8%.

For `O=C(Cc1ccc(Br)cc1)OCC(=O)c1ccc2c(c1)OCCO2`, the cytotoxicity was -6.8%.

In the case of `O=S(=O)(c1ccccc1)N1CCN(S(=O)(=O)c2ccccc2)C1`, the cytotoxicity was -4.1%.

As for `CCn1ncc(C2=NOC(C(=O)NCCc3ccccc3)C2)c1C` (stereo unspecified), the cytotoxicity was 4.4%.

In the case of `COc1ccc(C2=Nn3c(nnc3-c3ccccc3OC)SC2)cc1OC`, the cytotoxicity is 56.1% (active).

Turning to `N#Cc1cccc(Cn2nnc(-c3ccccc3)n2)c1`, the cytotoxicity was 13.7%.

For the compound `Nc1nonc1C(=O)NCCNCc1cc(Br)ccc1OCc1ccc(F)cc1`, the cytotoxicity is 21.8%.

Regarding `CCCCN(CCCC)S(=O)(=O)c1ccc(OC)c2ncccc12`, the cytotoxicity is 32.7%.

With `COc1ccc(NC(=O)c2oc3ccccc3c2NC(=O)COc2ccccc2OC)c(OC)c1`, the cytotoxicity was -4.5%.

Regarding `O=C(CN1CCCC1)N1c2ccccc2Sc2ccc(C(F)(F)F)cc21`, the cytotoxicity is -7.9%.

As for `CCCCCOc1ccc(C(=O)C(c2ccccc2)N2CCOCC2)cc1` (stereo unspecified), the cytotoxicity was -2%.

On to `CCCSc1nnc(Sc2nnnn2-c2ccccc2)s1`, for which the cytotoxicity was 60% (active).

For `Cc1ccc2cc(-c3noc(C4CCCCC4)n3)c(=O)[nH]c2c1`, the cytotoxicity is -0.9%.

`Cc1ccc(-c2noc(CCC(=O)NCc3ccco3)n2)cc1`: the cytotoxicity was 64% (active).

With `COc1cc(C(=O)N2CCN(C(=O)c3ccccc3)CC2)cc(OC)c1OC`, the cytotoxicity was -2.8%.

Regarding `CNC(=O)[C@@]1(C)C=C[C@@H](Cc2ccccc2)N1C(=O)OC`, the cytotoxicity was -1%.

As for `CCNC(=O)COc1ccc(S(=O)(=O)Nc2ccccc2)cc1`, the cytotoxicity was 2.5%.
